From PubChem BioAssay (NCATS)
Inconclusive results are not listed. Activity calls are given as the source filed them. The call rests on the fitted dose curve; in most records, active means well fitted curve in the direction sought with a large enough effect; inconclusive means small, poorly fitted or top-dose-only effect, or another doubt; inactive means no such curve, though single readings can be large; an effect the other way counts as inactive or inconclusive.

Experiments:
[1] = target: Glutathione peroxidase 1 (Homo sapiens) (UniProt P07203); assay: Primary qHTS Assay for Inhibitors of Recombinant Selenoprotein Glutathione Peroxidase 1 (GPX1) (AID 1845191); further: nearly all actives have a fitted effect of over 65% in size; on activity, negative = inhibition: on the % scale 0 is the no-effect control and ±100 the full control effect
Chain of Glutathione peroxidase 1 (Homo sapiens) (P07203 whole entry, looked up): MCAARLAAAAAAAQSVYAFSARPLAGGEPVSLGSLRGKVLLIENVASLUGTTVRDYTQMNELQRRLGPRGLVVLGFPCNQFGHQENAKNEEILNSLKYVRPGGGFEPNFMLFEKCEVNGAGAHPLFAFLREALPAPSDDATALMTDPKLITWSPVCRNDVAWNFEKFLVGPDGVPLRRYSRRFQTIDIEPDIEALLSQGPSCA
Outline: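 GPX1 10 nM, GR 100 nM, GSH 1 mM, NADPH 0.5 mM, CHP 0.5 mM (final). 30-min cpd preincubation, RT. Ex340/Em450 read t=0, t=15 min.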

[2] = target: Phospholipid hydroperoxide glutathione peroxidase GPX4 (Homo sapiens) (UniProt P36969); assay: Primary qHTS Assay for Inhibitors of Recombinant Selenoprotein Glutathione Peroxidase 4 (GPX4) (AID 1845192); further: nearly all actives have a fitted effect of over 65% in size; on activity change, negative = inhibition: series mostly up to about 50 µM; on the % scale 0 is the no-effect control and ±100 the full control effect
Chain of Phospholipid hydroperoxide glutathione peroxidase GPX4 (Homo sapiens) (P36969 whole entry, looked up): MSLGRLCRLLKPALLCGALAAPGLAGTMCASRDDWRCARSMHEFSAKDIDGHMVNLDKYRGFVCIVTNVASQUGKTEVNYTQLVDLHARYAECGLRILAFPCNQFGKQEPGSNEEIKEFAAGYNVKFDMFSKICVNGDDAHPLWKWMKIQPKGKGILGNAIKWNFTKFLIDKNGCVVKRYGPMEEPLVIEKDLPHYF
Outline: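 qHTS, GR-coupled: GPX4 200 nM + cpd 30 min RT → GSH 1 mM, NADPH 0.5 mM, GR 100 nM → CHP 0.5 mM start; fluor 340/450 at t0 and t15 min; no-enzyme wells as control.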

[3] = target: Luciferin 4-monooxygenase (Photinus pyralis) (UniProt P08659); assay: Primary firefly luciferase (FLuc) qHTS assay for identification of artifact compounds. (AID 1845220); further: nearly all actives have a fitted effect of over 60% in size;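 on activity change, negative = inhibition: series mostly up to about 54 µM; plate controls were DMSO vehicle for no effect and no enzyme for full effect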
Outline: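 qHTS, 15 min compound preincubation with substrate (10 uM luciferin, 10 uM ATP) at RT, then 10 nM FLuc; 5 min; luminescence; % inhibition vs no-enzyme/DMSO controls, 4-parameter Hill fit.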

[4] = test system: Nanoluciferase (engineered Oplophorus gracilirostris luciferase); assay: Primary Nanoluciferase (NLuc) qHTS assay for identification of artifact compounds. (AID 1845222); further: series mostly up to about 54 µM
Outline: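 Luminescence read-out of secreted NLuc in S16 cell conditioned medium (1:55); compounds tested with 15 min RT preincubation, then Nano-Glo substrate 1:100, 5 min. % inhibition vs no-enzyme and DMSO controls, 4-parameter Hill fit.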

[5] = Primary redox qHTS assay for identification of artifact compounds. (AID 1845223);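 further: 0% = DMSO and 100% = reference compound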
Outline: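 Redox-cycling detection via DTT (250 uM final) oxidation coupled to Amplex Red (25 uM)/HRP (250 mU/mL) in HBSS. 15 min preincubation plus 30 min after DTT, room temperature. Ex/Em 525/598 nm; 4-parameter Hill fit against DMSO and 10 uM DA3003.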

[6] = Primary fluorescence-based thiol-reactive (MSTI) qHTS assay for identification of artifact compounds. (AID 1845221); further: nearly all actives have a fitted effect of over 65% in size; further: potency means the concentration at half of the fitted maximal effect
Outline: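 First, 4 uM MSTI in 2% DMSO/PBS pH 7.4 was dispensed; next, compounds were added; then plates sat 1 h at room temperature without light. Finally, emission at 598 nm was recorded.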

COc1cc2c(cc1OC)N1C(=O)C[C@@]34C=CC[N@+]5([O-])CC[C@H]2[C@H](CC3)[C@@]145
inactive: Potency [1] | Potency [2] | Potency [3] | Potency [4] | Potency [5]

CC1(C)C[C@H](O)C[C@@]2(C)[C@H]1[C@H](O)C=C1COC(=O)[C@@]12O
inactive: Potency [1] | Potency [2] | Potency [3] | Potency [4] | Potency [5]

O=C(C[C@@H]1C(C(=O)O)=CO[C@@H](O[C@@H]2O[C@H](CO)[C@@H](O)[C@H](O)[C@H]2O)/C1=C\CO)OCCc1ccc(O)c(O)c1
inactive: Potency [1] | Potency [2] | Potency [3] | Potency [4] | Potency [5]

CCC(=O)N1CCc2cc(OC)c(O)cc2C1
inactive: Potency [1] | Potency [2] | Potency [3] | Potency [4] | Potency [5]

NC(N)=NCCC[C@H](NC(=O)c1sccc1NS(=O)(=O)c1cccc2nsnc12)C(=O)O
inactive: Potency [1] | Potency [2] | Potency [3] | Potency [4] | Potency [5]

Oc1ccc(CC2NCCc3cc(O)c(O)cc32)cc1 (stereo not drawn)
inactive: Potency [1] | Potency [2] | Potency [3] | Potency [4] | Potency [5]

C=C[C@H]1[C@H](O[C@@H]2O[C@H](CO)[C@@H](O)[C@H](O)[C@H]2O)OC=C2C(=O)N3Cc4c([nH]c5ccccc5c4=O)[C@@H]3C[C@H]21
inactive: Potency [1] | Potency [2] | Potency [3] | Potency [4] | Potency [5]

CC(C)(O)C1OC1C1=CC(=O)C2(C)OC2C1O (stereo not drawn)
inactive: Potency [1] | Potency [2] | Potency [3] | Potency [4] | Potency [5]

COc1cc(/C=C/C(=O)OC[C@H]2O[C@@H](OC3OC=C(C(=O)O)C4C(O)CC(C)(O)C34)[C@H](O)[C@@H](O)[C@@H]2O)cc(OC)c1O (stereo partly drawn)
inactive: Potency [1] | Potency [2] | Potency [3] | Potency [4] | Potency [5]

O=C(O)Cc1cn([C@@H]2OC[C@@H](O[C@@H]3O[C@H](CO)[C@@H](O)[C@H](O)[C@H]3O)[C@H](O)[C@H]2O[C@@H]2O[C@H](CO)[C@@H](O)[C@H](O)[C@H]2O)c2ccccc12
inactive: Potency [1] | Potency [2] | Potency [3] | Potency [4] | Potency [5]

CC1C(=O)OCC2=CC[N+]3([O-])CCC(OC(=O)C(C)(O)C1(C)O)C23 (stereo not drawn)
inactive: Potency [1] | Potency [2] | Potency [3] | Potency [4] | Potency [5]

O=C(Nc1cc(-c2ccccc2)nn1-c1ccccc1)c1ccc([N+](=O)[O-])cc1
inactive: Potency [1] | Potency [2] | Potency [3] | Potency [4] | Potency [5]

COC(=O)[C@H](Cc1ccc([N+](=O)[O-])cc1)NC(=O)c1cccc2ccccc12
inactive: Potency [1] | Potency [2] | Potency [3] | Potency [4] | Potency [5]

COc1ccc(/C=C/C(=O)O[C@@H]2[C@@H](O[C@@H]3O[C@H](CO)[C@@H](O)[C@H](O)[C@H]3O)[C@@H](O)[C@H](O[C@H]3C4C=CO[C@@H](O[C@@H]5O[C@H](CO)[C@@H](O)[C@H](O)[C@H]5O)C4[C@@]4(CO)O[C@@H]34)O[C@H]2C)cc1 (stereo partly drawn)
inactive: Potency [1] | Potency [2] | activity change, negative = inhibition [3] -3.03% [at 11.6 µM] | activity, negative = inhibition [4] 1.1% [at 11.6 µM] | redox activity (% of DA3003) [5] 9.47% [at 11.5 µM]

C=C[C@H]1[C@H](O[C@@H]2O[C@H](CO)[C@@H](O)[C@H](O)[C@H]2O)OC=C(C(=O)OC)[C@H]1CC=O
inactive: Potency [1] | Potency [2] | Potency [3] | Potency [4] | Potency [5]

C=C1CCC2(OC1)OC1CC3C4CC=C5CC(O)CC(O[C@@H]6OC[C@H](OC(=O)C(O)C(C)CC)[C@H](O)[C@H]6O[C@@H]6O[C@@H](C)[C@H](O)[C@@H](O)[C@H]6O)C5(C)C4CCC3(C)C1C2C (stereo partly drawn)
inactive: Potency [1] | Potency [2] | activity change, negative = inhibition [3] 0.354% [at 11.6 µM] | activity, negative = inhibition [4] 4.49% [at 11.6 µM] | redox activity (% of DA3003) [5] -3.18% [at 11.5 µM]

CC1CC(=O)[C@]2(O)C(C(=O)OCCc3ccc(O)cc3)=CO[C@@H](O[C@@H]3O[C@H](CO)[C@@H](O)[C@H](O)[C@H]3O)[C@H]12 (stereo partly drawn)
inactive: Potency [1] | Potency [2] | Potency [3] | Potency [4] | Potency [5]

CCOc1ccc(-c2nn3ncccc3c2-c2ccc(S(C)(=O)=O)cc2)cc1
inactive: Potency [1] | Potency [2] | Potency [6] | Potency [4] | Potency [5]

C=CCc1ccc(O[C@@H]2O[C@H](CO)[C@@H](O)[C@H](O)[C@H]2O)c(O[C@@H]2O[C@H](CO)[C@@H](O)[C@H](O)[C@H]2O)c1
inactive: Potency [1] | Potency [2] | Potency [4] | Potency [5]

CC(C)C1NC(=O)C2CCCN2C1=O (stereo not drawn)
inactive: Potency [1] | Potency [2] | Potency [4] | Potency [5]

COc1c(-c2ccc(O)cc2)cc(OC)c2c1oc1cc(O)c(OC3OC(CO)C(O)C3O)cc12 (stereo not drawn)
active: Potency [6] 4.62 µM
inactive: Potency [1] | Potency [2] | Potency [4] | Potency [5]
